From article PMC12136788
Whole data set: some 5,800 sequences, median “enrichment r” near 0.68, cut for the highest 2% near 11. Only a selection was taken, and the highest values are over-represented in it overall.

B1: chr11:118750849:118750950:-|3pUTR|ENSG00000110367|msi1|FALSE|unique (ssRNA)
RNA: GGGAGUUCUACAGUCCGACGAUCAUUCUAGAAAGUACUUUGGCCUCGUGCUGUAGAGAGCAGAUUUCUAUGGUACCCUGUGUUAGUAAAGGGGCCCAGAAAUCUGGGAUGUACUGUUUGCUGCCACACUGUCUCAUCUAGUACCAACAGAGGAUUGAGCAUCA
B2: ENSG00000198589:be:win_8001|CDS|ENSG00000198589|bound_else_gene|NA|bound_elsewhere_windowed (ssRNA)
RNA: GGGAGUUCUACAGUCCGACGAUCUGGAGAUAACCCAGGCAGUGAGACUGCUGCUCCUCGGGCCAUUUUGACCGGCCAUGACUAUGAGGUCACAUGUGCUGCGGUGUGUGCGGAGCUAGGCCUGGUGUUGAGUGGUUCACAAGACAACAGAGGAUUGAGCAUCA
B3: chr2:231108229:231108516:-|three_prime_utr|ENSG00000135914|control|control|control (ssRNA)
RNA: GGGAGUUCUACAGUCCGACGAUCAAGAAUAUCUAAUUUUCCUAAUUUGGACAAGAUUAUUCCAUGAGGAAAAUAAUUUUAUAUAGCUACAAAUGAAAACAAUCCAGCACUCUGGUUAAAUUUUAAGGUAUUCGAAUGAAAUAACAACAGAGGAUUGAGCAUCA
B4: chr5:113594843:113594944:+|3pUTR|ENSG00000047188|msi1|FALSE|bound_elsewhere (ssRNA)
RNA: GGGAGUUCUACAGUCCGACGAUCCAACAUAAAAUCUUGAGAACCUUCUACUUUCUCUGGGAAAGCAUUAUAUAGUGGUGCAUUAGUUUAGAAAGUCAGCUAUGAUUUUGCCUAUAGUUCUAGUUAUUAGCUUUGGGGUUUUCUCAACAGAGGAUUGAGCAUCA
B5: chr3:49657245:49657349:+|CDS|ENSG00000164061|unk|total|mutant (ssRNA)
RNA: GGGAGUUCUACAGUCCGACGAUCCAGCCGCCGUGGCAUCAAGAAGCGGCACUCCAUGCCACGCCUGCGGGAUGCCUGUGAGCCCGAGUCUGGGACUGAGCCCUGUGUGGUCAGGAGGAUUGCCGACAGCAGCGUGCAGACAGACAACAGAGGAUUGAGCAUCA
B6: chr1:193014253:193014354:-|3pUTR|ENSG00000116750|unk|total|mutant (ssRNA)
RNA: GGGAGUUCUACAGUCCGACGAUCUUAACCGGUAUAAGGAUUUUUCUUAUUAAUCUAAUAAAAUUCCUUAACCGGAAUUUCCACCGCUUAAGAGUGGUUUAUUUUAUCUGCAUCUUCUUUGGUGAUUGCAAAUCCCUUGUGAUACAACAGAGGAUUGAGCAUCA

Target: T1, UNK ZnF1-6 (called full-length) (human, UniProt Q9C0B0 30-357)
T1 sequence: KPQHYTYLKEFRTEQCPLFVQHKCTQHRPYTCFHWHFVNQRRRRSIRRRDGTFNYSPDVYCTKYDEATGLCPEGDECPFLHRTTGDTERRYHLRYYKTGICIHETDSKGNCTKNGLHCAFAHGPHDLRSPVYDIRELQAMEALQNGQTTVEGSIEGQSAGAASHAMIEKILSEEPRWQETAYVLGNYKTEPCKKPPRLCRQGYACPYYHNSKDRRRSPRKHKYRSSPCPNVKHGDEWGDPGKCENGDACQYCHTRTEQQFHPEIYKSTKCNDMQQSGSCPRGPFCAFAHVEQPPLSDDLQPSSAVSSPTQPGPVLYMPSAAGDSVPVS
Assay: nsRBNS (natural sequence RNA bind-n-seq); RBNS binding buffer (assumed for nsRBNS): 25 mM Tris pH 7.5, 150 mM KCl, 3 mM MgCl2, 0.01% Triton X-100, 500 ug/ml BSA, 20 U/ml SUPERase-In, 4 C; UNK is unkempt and MSI1 is Musashi-1; names of the RNAs are library labels; protein concentration not given here; high values mean tight binding

Row | Binder | binding signal [enrichment R]
1 | B1 | 0.975
2 | B2 | 0.695
3 | B3 | 1.88
4 | B4 | 5.33
5 | B5 | 0.785
6 | B6 | 0.372
